Reference: PubChem BioAssay (Tox21)
Where “and” joins values, the source holds several entries; their conditions need not be identical. Equal entries are not always repeated. Values without a mark were called inactive. Results filed as inconclusive are left out. Where a call stands in place of a potency, no number is given. Calls of active or inactive are those of the source. Unless noted, the call rests on the fitted dose curve; in most records, active means well fitted curve in the direction sought with a large enough effect in the repeat runs; inconclusive means weak or mixed curves; inactive means no such curve, though single readings can be large; an effect the other way counts as inactive or inconclusive.

Key:
[1] = Human pregnane X receptor (PXR) small molecule agonists, qHTS cell viability counter screen (AID 1346977); further: nearly all actives have a fitted effect of over 50% in size; further: potency means the concentration at half of the fitted maximal effect
In short: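 After a 5hr pre-incubation, PXR-Luc HepG2 cells received compounds plus positive control in DMSO and were kept 24hr at 37C. Cell viability was quantified by fluorescence from CellTiter-Fluor added for the final hour.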

[2] = Caspase-3/7 induction in HepG2 cells by small molecules, qHTS assay (AID 1346978); further: nearly all actives have a fitted effect of over 15% in size
In short: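 Wild-type HepG2 cells (2,000/well) were settled 5 h at 37 C, 5% CO2, then exposed to compounds in DMSO for 17 h. Caspase-3/7 activity was read by luminescence 30 min after adding Caspase-Glo 3/7 reagent at room temperature.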

[3] = Caspase-3/7 induction in CHO-K1 cells by small molecules, qHTS assay (AID 1346980); further: nearly all actives have a fitted effect of over 15% in size
In short: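 Wild-type cells were seeded at 1,500 per well and settled 5 hr at 37 C, 5% CO2, then exposed to DMSO-dissolved compounds for 17 hr. Caspase-Glo 3/7 reagent was added, and luminescence was read after 30min at room temperature.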

[4] = Caspase-3/7 induction in HepG2 cells by small molecules, qHTS cell viability counter screen (AID 1346981); further: nearly all actives have a fitted effect of over 30% in size; further: potency means the concentration at half of the fitted maximal effect
In short: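 HepG2, WT, 2,000 cells/well; 5 hr pre-incubation 37 C/5% CO2; compound pin-transferred from DMSO; 16 hr exposure; CellTiter-Fluor, 1 hr; fluorescence read.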

[5] = molecular target: Nuclear receptor subfamily 1 group I member 2 (Homo sapiens) (UniProt O75469); assay: Human pregnane X receptor (PXR) small molecule agonists, qHTS assay (AID 1346982); further: nearly all actives have a fitted effect of over 35% in size; further: potency means the concentration at half of the fitted maximal effect
Chain of Nuclear receptor subfamily 1 group I member 2 (Homo sapiens) (O75469 whole entry, looked up): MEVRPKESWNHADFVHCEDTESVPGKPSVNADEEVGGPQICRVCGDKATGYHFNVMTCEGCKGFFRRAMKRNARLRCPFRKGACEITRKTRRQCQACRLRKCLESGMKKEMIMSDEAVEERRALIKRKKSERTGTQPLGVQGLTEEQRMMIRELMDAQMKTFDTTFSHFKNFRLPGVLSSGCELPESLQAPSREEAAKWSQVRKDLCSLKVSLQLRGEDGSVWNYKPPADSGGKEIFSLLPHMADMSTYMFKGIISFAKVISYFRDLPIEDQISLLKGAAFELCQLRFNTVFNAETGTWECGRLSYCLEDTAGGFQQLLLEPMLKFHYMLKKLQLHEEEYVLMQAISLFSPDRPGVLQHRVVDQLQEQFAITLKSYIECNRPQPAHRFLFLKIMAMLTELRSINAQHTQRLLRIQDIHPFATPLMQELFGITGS
In short: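 Luciferase signal from ONE-Glo (30 min, room temperature) measured activation of hPXR-driven CYP3A4 reporter expression in PXR-Luc HepG2 cells treated with compounds for 24 hr at 37 C.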

[6] = molecular target: Acetylcholinesterase (Homo sapiens) (UniProt P22303); assay: Acetylcholinesterase (AChE) small molecule antagonists: colormetric cell-based qHTS assay (AID 1347395; calls by dose curve; further: nearly all actives have a fitted effect of over 30% in size; further: potency means the concentration at half of the fitted maximal effect)
Chain of Acetylcholinesterase (Homo sapiens) (P22303 whole entry, looked up): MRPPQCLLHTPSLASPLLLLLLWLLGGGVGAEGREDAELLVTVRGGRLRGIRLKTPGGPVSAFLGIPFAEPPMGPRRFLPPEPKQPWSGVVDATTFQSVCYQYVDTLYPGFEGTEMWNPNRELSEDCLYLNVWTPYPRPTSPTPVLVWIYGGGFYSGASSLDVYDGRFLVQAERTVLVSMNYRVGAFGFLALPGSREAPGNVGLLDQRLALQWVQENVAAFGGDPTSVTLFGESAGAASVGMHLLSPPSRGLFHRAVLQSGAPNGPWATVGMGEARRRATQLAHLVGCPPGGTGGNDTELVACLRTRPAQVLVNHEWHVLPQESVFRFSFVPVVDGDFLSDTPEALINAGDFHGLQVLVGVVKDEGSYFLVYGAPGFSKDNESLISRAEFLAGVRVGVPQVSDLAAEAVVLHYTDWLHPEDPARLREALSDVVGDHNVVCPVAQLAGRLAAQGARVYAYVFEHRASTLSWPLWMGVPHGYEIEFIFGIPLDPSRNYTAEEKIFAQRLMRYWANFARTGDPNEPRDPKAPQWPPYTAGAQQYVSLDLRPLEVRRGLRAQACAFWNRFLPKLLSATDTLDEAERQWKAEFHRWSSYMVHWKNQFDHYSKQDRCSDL
In short: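 In this cell-based qHTS, attached SH-SY5Y cells were treated with test chemicals for 30 min, after which acetylthiocholine hydrolysis was followed by DTNB colour development over 90 min at 37 C.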

[7] = molecular target: Nuclear receptor subfamily 1 group I member 2 (Rattus norvegicus) (UniProt Q9R1A7); assay: Rat pregnane X receptor (rPXR) activation by small molecules, qHTS assay (AID 1346983); settings: rPXR luciferase reporter cells, One-Glo luminescence, 24 h; stronger effect = higher value; further: nearly all actives have a fitted effect of over 20% in size
Chain of Nuclear receptor subfamily 1 group I member 2 (Rattus norvegicus) (Q9R1A7 whole entry, looked up): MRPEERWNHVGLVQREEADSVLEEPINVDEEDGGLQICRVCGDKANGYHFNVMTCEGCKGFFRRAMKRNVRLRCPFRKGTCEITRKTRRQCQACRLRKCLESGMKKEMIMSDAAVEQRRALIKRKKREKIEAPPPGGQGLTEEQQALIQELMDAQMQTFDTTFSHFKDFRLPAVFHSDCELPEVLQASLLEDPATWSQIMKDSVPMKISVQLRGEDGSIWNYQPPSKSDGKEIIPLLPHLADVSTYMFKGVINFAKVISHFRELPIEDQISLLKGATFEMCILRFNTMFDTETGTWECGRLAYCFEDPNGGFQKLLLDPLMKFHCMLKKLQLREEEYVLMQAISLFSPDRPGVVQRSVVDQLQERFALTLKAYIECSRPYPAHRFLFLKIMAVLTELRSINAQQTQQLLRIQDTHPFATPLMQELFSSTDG
In short: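 Cell-based rPXR luciferase reporter assay, 2,000 cells per well, rested 5hr at 37 C before compound addition in DMSO, then 24 hr at 37 C. One-Glo reagent was added and luminescence read after 30 min at room temperature.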

[8] = molecular target: Nuclear receptor subfamily 1 group I member 2 (Homo sapiens) (UniProt O75469); assay: CYP3A4 induction through human pregnane X receptor (PXR) by small molecules, qHTS assay (AID 1346984); further: nearly all actives have a fitted effect of over 40% in size
In short: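 Luminescence readout: luciferase signal after One-Glo (30 min, room temperature), following 3 h at 37C with 3uM final Luciferin-IPA P450 substrate. Cells were DPX-2 (HepG2, PXR/CYP3A4-luc co-transfected) dosed for 24 h.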

[9] = Caspase-3/7 induction in CHO-K1 cells by small molecules, qHTS cell viability counter screen (AID 1346979); further: nearly all actives have a fitted effect of over 35% in size
In short: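 Multiplexed with Caspase-Glo 3/7 in CHO-K1 cells, this counter screen added CellTiter-Fluor after 16hr of compound exposure and recorded fluorescence 1hr later.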

[10] = molecular target: Nuclear receptor subfamily 1 group I member 2 (Homo sapiens) (UniProt O75469); assay: Human pregnane X receptor (PXR) activation by small molecules, qHTS assay (AID 1346985); further: nearly all actives have a fitted effect of over 40% in size
In short: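 DPX-2 cells (HepG2 co-transfected with a PXR response element and a CYP3A4-promoter luciferase construct) were seeded at 2,000 per well, rested 5 hr at 37C, then exposed to DMSO-dissolved compounds for 24 hr. Activation was read as luciferase luminescence.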

SCc1ccccc1
Potency [1]: inactive
Potency [2]: inactive
Potency [3]: inactive
Potency [4]: inactive
Potency [5]: inactive
Potency [6]: inactive

CCc1cnc(C2=NC(C)(C(C)C)C(=O)N2)c(C(=O)O)c1 (stereo not drawn)
Potency [1]: inactive
Potency [2]: inactive
Potency [3]: inactive
Potency [4]: inactive
Potency [5]: inactive
Potency [6]: inactive

ClCc1ccccc1Cl
Potency [1]: inactive
Potency [2]: inactive
Potency [3]: inactive
Potency [4]: inactive
Potency [5]: inactive
Potency [6]: inactive

C=CCN1C[C@H](C)N([C@H](c2ccc(C(=O)N(CC)CC)cc2)c2cccc(OC)c2)C[C@H]1C
Potency [1]: inactive
Potency [2]: inactive
Potency [3]: inactive
Potency [4]: inactive
Potency [5]: 11.9 µM (active)
max activation [7]: 5.88%
outcome [8]: inactive
Potency [6]: inactive

CCOP(=O)(O)C(N)=O
Potency [1]: inactive
Potency [2]: inactive
Potency [3]: inactive
Potency [4]: inactive
Potency [5]: inactive
Potency [6]: inactive

O=C(O)C(Cl)(Cl)Br
Potency [1]: inactive
Potency [2]: inactive
Potency [3]: inactive
Potency [4]: inactive
Potency [5]: inactive
Potency [6]: inactive

NC(=O)CF
Potency [1]: inactive
Potency [2]: inactive
Potency [3]: inactive
Potency [4]: inactive
Potency [5]: inactive
Potency [6]: inactive

CCOP(=O)(SC(C)CC)N1CCSC1=O (stereo not drawn)
Potency [1]: inactive
Potency [2]: inactive
Potency [9]: inactive
Potency [3]: inactive
Potency [4]: inactive
Potency [6]: inactive

C=CCOC(=O)C(C)(C)OC(=O)c1cc(-n2c(=O)cc(C(F)(F)F)n(C)c2=O)ccc1Cl
Potency [1]: inactive
Potency [2]: inactive
Potency [3]: inactive
Potency [4]: inactive
Potency [5]: 4.24 µM (active)
Potency [6]: inactive

CCCN(CCOc1c(Cl)cc(Cl)cc1Cl)C(=O)n1ccnc1
Potency [1]: 50.1 µM (active)
Potency [2]: inactive
Potency [3]: inactive
Potency [4]: 62.4 µM (active)
Potency [5]: 7.86 µM (active) and 3.44 µM (active)
Potency [6]: inactive

C#CC(O)(C=CCl)CC (stereo not drawn)
Potency [1]: inactive
Potency [2]: inactive
Potency [3]: inactive
Potency [4]: inactive
Potency [5]: inactive
Potency [6]: inactive

CC(C)c1ccc(NC(=O)N(C)C)cc1
Potency [1]: inactive
Potency [2]: inactive
Potency [3]: inactive
Potency [4]: inactive
Potency [5]: 30.6 µM (active)
Potency [6]: inactive

CCNC(=O)NC(=O)/C(C#N)=N/OC
Potency [1]: inactive
Potency [2]: inactive
Potency [3]: inactive
Potency [4]: inactive
Potency [6]: inactive

C[C@]12CC[C@H]3[C@@H](CCC4=CC(=O)CC[C@@H]43)[C@@H]1CC[C@@H]2OC(=O)CCc1ccccc1
Potency [1]: inactive
Potency [2]: inactive
Potency [3]: inactive
Potency [4]: inactive
Potency [5]: inactive

COCc1cnc(C2=NC(C)(C(C)C)C(=O)N2)c(C(=O)O)c1 (stereo not drawn)
Potency [1]: inactive
Potency [2]: inactive
Potency [3]: inactive
Potency [4]: inactive
Potency [5]: inactive
Potency [6]: inactive

O=C(NC(=O)c1cc(F)c(F)cc1Cl)Nc1cc(F)ccc1N1CCC(C(=O)O)CC1
Potency [1]: inactive
Potency [2]: inactive
Potency [3]: inactive
Potency [4]: inactive
Potency [5]: inactive
Potency [6]: inactive

CNC(=O)Oc1cccc(N=CN(C)C)c1
Potency [1]: inactive
Potency [2]: inactive
Potency [3]: inactive
Potency [4]: inactive
Potency [5]: inactive
Potency [6]: 3.99 µM (active)

CCN(C(C)=O)c1cccc(-c2ccnc3c(C#N)cnn23)c1
Potency [1]: inactive
Potency [2]: inactive
Potency [3]: inactive
Potency [4]: inactive
Potency [5]: inactive
max activation [7]: -2.18%
outcome [8]: inactive
Potency [10]: inactive
Potency [6]: inactive

CCCCC1C(=O)NC(=O)N(C2CCCCC2)C1=O (stereo not drawn)
Potency [1]: inactive
Potency [2]: inactive
Potency [3]: inactive
Potency [4]: inactive
Potency [5]: inactive
Potency [6]: inactive

C=CC(=O)NC(C)(C)CC(C)=O
Potency [1]: inactive
Potency [2]: inactive
Potency [3]: inactive
Potency [4]: inactive
Potency [5]: inactive
Potency [6]: inactive

CCOC(=O)c1cn2nc(OP(=S)(OCC)OCC)cc2nc1C
Potency [1]: inactive
Potency [2]: inactive
Potency [3]: inactive
Potency [4]: inactive
Potency [5]: 30.6 µM (active)
Potency [6]: 35.6 µM (active)

CCCCCCCCP(=O)(O)O
Potency [1]: inactive
Potency [2]: inactive
Potency [3]: inactive
Potency [4]: inactive
Potency [5]: inactive
Potency [6]: inactive

CCCSP(=S)(OCC)Oc1ccc(SC)cc1 (stereo not drawn)
Potency [1]: inactive
Potency [2]: inactive
Potency [3]: inactive
Potency [4]: inactive
Potency [5]: 17.2 µM (active)
Potency [6]: inactive

O=C(O)c1ccc(=O)[nH]c1
Potency [1]: inactive
Potency [2]: inactive
Potency [3]: inactive
Potency [4]: inactive
Potency [5]: inactive
Potency [6]: inactive

CCCCOC(=O)CCC(=O)OCCCC
Potency [1]: inactive
Potency [2]: inactive
Potency [9]: inactive
Potency [3]: inactive
Potency [4]: inactive
Potency [6]: inactive

CN(C)c1ccc(N=O)cc1
Potency [1]: 44.7 µM (active) and 27.3 µM (active)
Potency [2]: inactive
Potency [3]: inactive
Potency [4]: 54.6 µM (active) and 61.1 µM (active)
Potency [5]: 21.8 µM (active) and 9.69 µM (active)
Potency [6]: inactive

C[N+](C)(C)CC1CO1 (stereo not drawn)
Potency [1]: inactive
Potency [2]: inactive
Potency [3]: inactive
Potency [4]: inactive
Potency [5]: inactive
Potency [6]: inactive

O=C(N/N=C/c1ccc([N+](=O)[O-])o1)c1cc([N+](=O)[O-])cc([N+](=O)[O-])c1O
Potency [1]: 21.1 µM (active)
Potency [2]: inactive
Potency [3]: inactive
Potency [4]: 13.3 µM (active)
Potency [5]: inactive
max activation [7]: 3.24%
outcome [8]: inactive
Potency [10]: inactive
Potency [6]: inactive

CC(CC(C(N)=O)(c1ccccc1)c1ccccc1)N(C)C (stereo not drawn)
Potency [1]: inactive
Potency [2]: inactive
Potency [3]: inactive
Potency [4]: inactive
Potency [5]: inactive
Potency [6]: inactive

COC1CC(=C(c2cccs2)c2cccs2)C[N+](C)(C)C1 (stereo not drawn)
Potency [1]: inactive
Potency [2]: inactive
Potency [3]: inactive
Potency [4]: inactive
Potency [5]: inactive
max activation [7]: -1.69%
outcome [8]: inactive
Potency [10]: inactive
Potency [6]: inactive

Cc1ncc(C[n+]2csc(CCO)c2C)c(N)n1
Potency [1]: inactive
Potency [2]: inactive
Potency [3]: inactive
Potency [4]: inactive
